ABHD5-PLIN5 inh: inhibitors of human ABHD5-perilipin-5 interaction; Q00G26+Q8WTS1; Split G. princeps luciferase complementation, luminescence, 4 h; hit rate 0.78% among 360,000; inhibition, % at 4 µM;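 active = inhibition above the mean inhibition across every tested compound plus 3 SD, cut at about 22% in these data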;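 note: 0% = DMSO only wells and the 100% control is not disclosed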
Beta2AR agonist: agonists of human beta-2 adrenergic receptor inducing internalization | P07550 | Am2.2-beta2AR cells, FAP receptor internalization, flow cytometry | response, % (test concentration not listed) | hit rate 0.43% among 340,000 | AID 504454;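 active = response above a set limit, near 3 SD of response in nonfluorescent compounds, cut at about 42% in these data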
Target sequence (P07550 whole entry, looked up): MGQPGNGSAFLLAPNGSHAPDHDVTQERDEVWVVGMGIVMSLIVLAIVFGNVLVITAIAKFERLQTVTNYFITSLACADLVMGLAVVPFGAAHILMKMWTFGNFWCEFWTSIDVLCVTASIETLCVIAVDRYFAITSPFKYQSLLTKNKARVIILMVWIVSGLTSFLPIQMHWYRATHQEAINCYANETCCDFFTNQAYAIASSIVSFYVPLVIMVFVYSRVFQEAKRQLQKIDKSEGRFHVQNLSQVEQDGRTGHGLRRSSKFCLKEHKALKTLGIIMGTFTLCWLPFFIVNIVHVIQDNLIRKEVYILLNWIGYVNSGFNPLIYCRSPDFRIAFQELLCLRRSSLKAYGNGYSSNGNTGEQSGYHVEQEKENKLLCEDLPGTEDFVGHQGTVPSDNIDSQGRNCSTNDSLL
NOD2-RIPK2 inh: NOD2-RIPK2 protein interaction inhibition; inhibition, % at 4.98 µM; AID 624267; hit rate 0.38% among 360,000; CHO BLA complementation NOD2-RIPK2, CCF4 ratio; in the data active = inhibition above about 21%;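 note: 0% = vehicle only and 100% = reference blocker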
TLR9-MyD88 inh: inhibitors of human TLR9-MyD88 binding | AID 504734 | CHO BLA complementation TLR9-MyD88, CCF4 FRET ratio | Q9NR96+Q99836 | hit rate 0.21% among 340,000 | inhibition, % at 4.98 µM;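 active = inhibition above the mean over all tested compounds plus 3 SD, cut at about 21% in these data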;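 note: 0% = DMSO only wells and 100% = clavulanate BLA inhibitor control wells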
NTR1 ag: activates human neurotensin receptor 1 | P30989 | activation, % at 20 µM | NTR1-U2OS beta-arrestin-GFP spot imaging, agonist mode | hit rate 0.17% among 330,000 | AID 493036;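 active = activation at or above 40% of the spot to cytoplasm intensity ratio, with at least 20 cells analyzed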;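 note: 0% = DMSO without peptide and 100% = 100 nM NTR1 peptide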
TLR4-MyD88 BLA: blocks binding of human TLR4 to MyD88 | AID 861 | inhibition, % at 8.4 µM | HeLa CL3-4 TLR4/MyD88 BLA complementation, FRET ratio | hit rate 0.18% among 200,000 | O00206+Q99836; in the data active = inhibition above about 25%;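 note: 0% = vehicle and 100% = reference inhibitor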
Starred values were filed as active, the others as inactive; nt = not tested or not shown. This is a sample that favours compounds with a hit; in the whole collection about 1.5% have one here.

SMILES | ABHD5-PLIN5 inh | Beta2AR agonist | NOD2-RIPK2 inh | TLR9-MyD88 inh | NTR1 ag | TLR4-MyD88 BLA
CCOC(=O)C1=CCN(S(=O)(=O)c2ccc(Br)cc2)C1c1ccccc1 (centres undefined) | -5 | nt | -3 | nt | nt | nt
O=C(/C=C/c1ccc(N2CCCCC2)c([N+](=O)[O-])c1)c1ccc(O)cc1 | 22* | -7 | -1 | 7 | 36 | 8
CC(C)(C)c1ccc(S(=O)(=O)NC(=O)C2(C)CCN2C(=O)Cc2ccc(-c3ccccc3)cc2)cc1 (centres undefined) | -3 | nt | -17 | nt | nt | nt
Cc1ccc([C@H]2C[C@@H](n3cc(-c4ccc(F)cc4)nn3)[C@H](O)CN2C(=O)C2CCCCC2)cc1 | 1 | nt | 5 | -1 | nt | nt
COc1ccc(/C=C/C(=O)c2ccc3c(c2)OCCO3)cc1[N+](=O)[O-] | 14 | 10 | -4 | 0 | 3 | 6
COc1ccc(/C=C/C(=O)c2ccccn2)cc1 | 7 | 4 | 5 | 10 | -2 | 7
Cc1cc(C)c2c(=N)c3ccccc3n(CCCCCCCCn3c4ccccc4c(=N)c4c(C)cc(C)nc43)c2n1 | 10 | 63* | 3 | -12 | nt | nt
CCOC(=O)/C=C/C(=O)Nc1cc(S(=O)(=O)Nc2ccc(OC)cc2)ccc1N1CCOCC1 | 22* | 3 | 6 | -5 | 3 | nt
COc1ccc(OC(=O)C(C)N2C(=O)c3ccccc3C2=O)cc1 (centres undefined) | 5 | 5 | -4 | -5 | 1 | nt
O=C(Nc1cccc(-c2nc3ccccc3[nH]2)c1)c1cccc(NC(=O)c2ccco2)c1 | 5 | 28 | 4 | 10 | 41* | -9
Cc1cccc(C)c1NC(=O)C(C1CC1)n1c(=O)c(-c2ccccc2)nc2ccccc21 (centres undefined) | 3 | nt | 8 | nt | nt | nt
COc1ccc(C2c3ccc4ccccc4c3Oc3ncn(CCCN(C)C)c(=N)c32)cc1 (centres undefined) | 22* | 35 | 14 | 5 | 24 | nt
Cc1ccc(-c2cc(C(=O)NC3CCCCC3)no2)cc1 | 2 | 3 | -4 | -3 | -1 | nt
COc1ccc([C@@H]2C[C@H]3[C@@H](CN2S(=O)(=O)c2ccccc2)C(=O)C[C@@H](c2ccc(OC)cc2)N3S(=O)(=O)c2ccccc2)cc1 | -11 | nt | 9 | nt | nt | nt
CC(C)c1ccc(CC(=O)N2CCC2(C)C(=O)NS(=O)(=O)c2cccc(OC(F)F)c2)cc1 (centres undefined) | 2 | nt | -5 | nt | nt | nt
O=C1C=CC(=O)N1c1ccccn1 | -1 | 0 | 4 | 5 | nt | nt
O=C(Nc1ccc2nc(-c3ccco3)c(-c3ccco3)nc2c1)NC1CC1 | 26* | 27 | -8 | 5 | 1 | -16
CC(C)(C)c1ccc(C(O)CCCN2CCC(C(O)(c3ccccc3)c3ccccc3)CC2)cc1 (centres undefined) | -3 | 64* | 10 | 8 | 25 | 2
COC(=O)[C@@H]1C[C@]2(OC(=O)c3ccccc3)C=CC(=O)C[C@@H]2N1C(=O)OCc1ccccc1 | 45* | 10 | 6 | -6 | 8 | 4
O=C(COC(=O)c1c2c(nc3ccccc13)/C(=C\c1cccs1)CCC2)Nc1ccccc1 | 0 | 13 | -7 | -9 | 7 | 4
CN(C)CCCN(C(=O)COc1ccc(Cl)cc1)c1nc2cc3c(cc2s1)OCO3 | 23* | 7 | -4 | 3 | 15 | nt
CCOc1ccc(OCCC(=O)NNC(=O)c2cc(OC)c(OC)c(OC)c2)cc1 | -5 | 83* | -6 | 5 | 0 | nt
Cc1ccc(C)c(NC(=O)C2(C)CCCN2C(=O)C(C)C)c1 (centres undefined) | 9 | nt | -4 | nt | nt | nt
O=C1C(=O)c2ccc(-c3ccccc3)cc2-c2ccccc21 | -49 | 61* | -5 | 8 | 14 | -6
COCCN(Cc1ccc(C)cc1)C(=O)[C@H]1O[C@@H](n2ccc(=O)[nH]c2=O)[C@H](O)[C@@H]1O | -3 | nt | -7 | nt | nt | nt
SMILES | ABHD5-PLIN5 inh | Beta2AR agonist | NOD2-RIPK2 inh | TLR9-MyD88 inh | NTR1 ag | TLR4-MyD88 BLA
COc1ccccc1C(=O)NC(=Nc1nc2ccccc2o1)NC(=O)c1ccccc1OC | 0 | -5 | -15 | -13 | 40* | 5
Cc1ccc(NC(=O)CN(C)C(=O)Cc2ccc(Cl)c(Cl)c2)cc1 | -3 | -8 | -6 | -6 | 3 | nt
COc1cc2ccccc2cc1C(=O)O | 0 | -1 | -8 | -10 | 0 | 6
Cc1ccc(C)c(-c2nn(-c3cc(N4CCN(CCO)CC4)ccc3[N+](=O)[O-])c(=O)c3ccccc23)c1 | 13 | 7 | 22* | 3 | 19 | -14
Clc1cccc(CSc2nnc(-c3ccccn3)n2Cc2ccco2)c1 | 23* | -1 | 4 | 4 | 1 | -17
CC1=NN(c2ccccc2)C(=O)/C1=C\c1cn(CCC#N)nc1-c1ccc(Cl)cc1 | -21 | 13 | 2 | 0 | 14 | -2
Cc1ccccc1/C=N/Nc1ccnc2cc(Cl)ccc12 | -7 | 48* | -7 | 7 | nt | 8
O=[N+]([O-])c1cc(CN2CCN(c3ccccc3)CC2)c(O)c2ncccc12 | 1 | 44* | -3 | 1 | 1 | -8
N#CC(C#N)=C1C=CC=CN1/C(=C\c1ccccc1Cl)C(=O)c1ccccc1 | 19 | 105* | -3 | 15 | nt | 14
O=C(C[n+]1cccc(C(=O)Nc2ccccc2)c1)c1ccccc1 | 10 | nt | 0 | nt | nt | nt
COC(=O)C1=C(\O)CCCC/C=C\1C(=O)O | 22* | 0 | 0 | -3 | nt | nt
O=c1c2cc(F)ccc2sn1-c1ccc(F)cc1 | 33* | -6 | 19 | 16 | 0 | nt
O=c1ccc2c(o1)/C(=C/C=C(Cl)Cl)CCC2 | 7 | 53* | -1 | 3 | -1 | -5
Cc1ccc(Cn2cc(CN3CC(N4CCN(Cc5ccccc5F)CC4)CS3(=O)=O)nn2)cc1 (centres undefined) | 7 | nt | -5 | nt | nt | nt
CC(=O)Nc1ccc(CN2C(=O)C(C)(C)ON=C2c2ccc(C(F)(F)F)cc2)cc1 | 3 | nt | -4 | nt | nt | nt
CC(C)(C)c1ccc(C2CC2C(=O)N/N=C\c2ccc[nH]2)cc1 (centres undefined) | -4 | 54* | -6 | -11 | 16 | -1
Cc1csc(=O)n1CCC(=O)OCC(=O)NCc1ccccc1 | 1 | nt | -4 | -4 | nt | nt
CCCCCNC(=O)C(CCc1ccccc1)n1c(=O)c(-c2ccccc2)nc2ccccc21 (centres undefined) | 17 | nt | 8 | nt | nt | nt
O=C(NC(=Nc1nc2ccccc2o1)NC(=O)c1ccccc1)c1ccccc1 | -8 | 0 | 8 | -3 | 2 | -6
N/C(=N\OC(=O)c1ccccc1)C(Cc1ccccc1)C(=O)NOC(=O)c1ccccc1 (centres undefined) | -1 | 19 | 11 | 4 | nt | nt
COC(=O)[C@]12CCCCC=C1N(Cc1ccco1)C(=O)[C@H](CC(=O)NCc1cccs1)C2 | -5 | nt | -15 | nt | nt | nt
CCNC(=O)C1(C)CCN(C(=O)c2cccc(OC(C)=O)c2C)C1 (centres undefined) | 9 | nt | -4 | nt | nt | nt

Compound activity (PubChem BioAssay)
